Reference: ChEMBL document CHEMBL1157539, “Thousands of chemical starting points for antimalarial lead identification” (Nature, 2010)
Residues, ends and D or L forms follow the SMILES beside them. *: point of attachment. Octanoyl = CCCCCCCC(=O)*

Key:
Type in all cases: functional
[1] = system: Plasmodium falciparum; assay: GSK_TCMDC: Inhibition of Plasmodium falciparum 3D7 in whole red blood cells, using parasite LDH activity as an index of growth. Test compounds present at 2uM
[2] = system: Plasmodium falciparum; assay: GSK_TCMDC: Inhibition of Plasmodium falciparum Dd2 in whole red blood cells, using parasite LDH activity as an index of growth. Test compounds present at 2uM
[3] = system: HepG2; assay: GSK_TCMDC: Percent inhibition of human HepG2 cell line. Test compounds present at 10uM.

Structure (SMILES)	Inhibition [1] [%]	Inhibition [2] [%]	Inhibition [3] [%]
O=C(Nc1ccc2c(c1)CCN2C1CCN(Cc2cccc(F)c2F)C1)c1ccco1 (centres undefined)	87	90	0
Cc1cc(N2CCOCC2)nc(Nc2ccc(NC(=O)Nc3ccc(F)cc3)cc2)n1	100	34	35
CC1CCCN(S(=O)(=O)c2ccc(NC(=O)c3cc(-c4ccccc4O)n[nH]3)cc2)C1 (centres undefined)	93	49	12
CCc1cc(Cc2cnc(N)nc2N)cc(CC)c1OC	90	12	3
NC(=O)c1ccc(NCC(=O)Nc2cccc(-c3cccc(-c4nc5ccccc5[nH]4)c3)c2)cc1	99	30	9
CC(=O)c1cccc(NC(=O)c2ccc(Cl)c(S(=O)(=O)N3CCc4ccccc43)c2)c1	93	11	13
O=C(c1ccc([N+](=O)[O-])o1)N1CCN(c2ccccc2)CC1	94	72	44
CC1Cc2ccccc2N1S(=O)(=O)c1cc(OCC(F)(F)F)ccc1OCC(F)(F)F (centres undefined)	96	95	10
COc1ccc([N+](=O)[O-])cc1N(Cc1ccccc1-c1ccccc1)S(=O)(=O)c1ccc(C(F)(F)F)cc1	96	66	3
O=C(NCc1cccs1)[C@H](Cc1ccccc1)Nc1ccnc(NCCc2ccccc2)n1.O=C(O)C(F)(F)F	85	59	0
CCN(CC)CCNc1ccnc2[nH]c3ccc(I)cc3c12	100	95	14
Cc1[nH]c(C)c(-c2ccc(-c3ccccc3F)nc2)c(=O)c1Br	97	97	2
COc1ccccc1NC(=O)Nc1ccc(-c2ccc(-c3nc4cccc(C)c4[nH]3)s2)cc1	100	99	71
Cl.Clc1ccc(OC2CCC(Cn3ccnc3)(c3ccc(Cl)cc3Cl)CC2)c(Cl)c1 (centres undefined)	98	86	4
C1=CN(Cc2ccccc2)C=CC1=C1C=Nc2ccccc21	90	69	8
Nc1nc(-c2ccc3c(Nc4ccc(F)c(Cl)c4)ccnc3c2)cs1	100	88	13
CCCOc1cccc(C(=O)N[C@@H](Cc2ccccc2)[C@H](O)CNCc2ccccc2OC)c1	95	61	11
CCCCCCCC(=O)N[C@@H](Cc1ccccc1)C(=O)N[C@H](C(=O)O)C(C)C (Octanoyl-Phe-Val-OH)	89	0	0
COc1ccc(NC(=O)NC2CCN(CCCCCNC(=O)/C=C/c3ccc(Cl)c(Cl)c3)C2)c(OC)c1 (centres undefined)	96	9	24
Cc1[nH]c2ccccc2c1C=NNc1nc(=Nc2ccccc2)[nH]c(=Nc2ccccc2)[nH]1	87	23	3
CC(=O)Nc1ccc(OCCCN(Cc2ccccc2C(F)(F)F)c2ccc(C(F)(F)F)c(C#N)c2)c(Cl)c1	85	43	5

Structure (SMILES)	Inhibition [1] [%]	Inhibition [2] [%]	Inhibition [3] [%]
O=C(Nc1cccc(-c2csc(-c3nc4ccccc4[nH]3)c2)c1)c1ccoc1	96	67	36
CC(C)(C)C1CC(=O)CC2C(=O)N(c3ccc(Br)cc3)C(=O)C21 (centres undefined)	94	7	0
CCn1c(-c2nonc2N)nc2cnc(Oc3cccc(NC(=O)c4ccc(OCCN(C(C)C)C(C)C)cc4)c3)cc21	97	10	63
O=C(Nc1cccc(-c2nn3ncccc3c2-c2ccnc(Nc3cccc(-c4cnco4)c3)n2)c1)c1c(F)cccc1F	97	98	96
CSc1ccc(CN2CCC(CNC(=O)c3cc(-c4ccccc4F)cs3)C2)cc1.O=C(O)C(F)(F)F (centres undefined)	90	13	32
Cl.FC(F)(F)c1ccc2c(NCCNc3ccnc4cc(C(F)(F)F)ccc34)ccnc2c1	100	100	21
COc1cccc(Nc2nc(N)c3ccccc3n2)c1.Cl	88	47	18
O=C(NCCN1CCCC1)c1cccc(-c2ccc(-c3nc4cc(C(F)(F)F)ccc4[nH]3)cc2)c1	100	99	34
COc1ccc(O)cc1/C=N/Nc1ccnc2cc(Cl)ccc12	100	92	0
Cn1nc(C(F)(F)F)c(-c2ccc(F)cc2)c1NC(=O)Nc1ccc(F)cc1F	100	98	11
O=C(Nc1ccccc1)c1ccc(N2CCC(COc3cccc(C(F)(F)F)c3)CC2)nc1	96	83	11
CN(Cc1ccc(NC(=O)NC2CCN(C(=O)/C=C/c3ccc(Cl)c(Cl)c3)CC2)cc1)C1CCOCC1	96	14	9
CN1CCCC(CN2CCN(Cc3ccc(-c4cccc(-c5nc6cc(F)ccc6[nH]5)c4)cc3)CC2)C1.O=C(O)C(F)(F)F (centres undefined)	100	99	92
COc1ccccc1N1CCN(c2cccc3c2nc(-c2cncc(C#N)c2)n3CCNCc2ccccc2)CC1.O=C(O)C(F)(F)F	100	81	0
Fc1cccc(COc2ccc(Nc3ncnc4sc(C#CCNC5CCC5)cc34)cc2Cl)c1	100	73	15
Cc1nc2ccc3ccc(CNc4ccc(C#N)cc4)cc3c2c(=O)[nH]1	84	56	55
Cl.O=c1nc(NCCCNCc2cc3c(Cl)cc(Cl)cc3[nH]2)[nH]c2ccsc12	96	11	62
C=CCOC(=O)N1CCC(CNCc2cccc(-c3ccc(-c4nc5cc(C(F)(F)F)ccc5[nH]4)cc3)c2)C1.O=C(O)C(F)(F)F (centres undefined)	100	96	28
Cc1cc(-c2ccc(CN3Cc4ccccc4C3)cc2)ccc1S(=O)(=O)NCCN1CCCC1.O=C(O)C(F)(F)F	94	10	49
Cc1ccc(Cc2c[nH]c(NCCSCc3ccc(CN4CCOCC4)o3)nc2=O)cn1	95	0	2
CC(C)=CCN1CCC(C(=O)Nc2ccc(-c3nc4ccccc4[nH]3)cc2)CC1	95	0	0

Structure (SMILES)	Inhibition [1] [%]	Inhibition [2] [%]	Inhibition [3] [%]
O=C(/C=C/c1cccc2ccccc12)NCCCCCN1CCC(c2c[nH]c3ccccc23)CC1	92	6	55
O=C(NCCN1CCCC1)c1cccc(-c2ccc(-c3nc4cc(F)ccc4[nH]3)s2)c1	100	4	51
Cl.O=c1cc(NCCCNCc2cc3ccc(Br)cc3s2)[nH]c2ccccc12	92	8	18
[O-][s+]1c(Cl)c(-c2ccc(Cl)cc2)c2ccc(Cl)cc21 (centres undefined)	91	99	33
Cc1cccc2nc(-c3cccc(-c4cccc(NC(=O)c5cn(C)c(=O)n5C)c4)c3)[nH]c12	99	80	5
CC(C)CCNC(=O)C1Cc2c([nH]c3cc(Br)ccc23)C2(CCN(Cc3ccccc3)CC2)N1 (centres undefined)	96	45	10
CCCCCCOc1ccc(C(=O)NCCCC2CCN(CCCCCNC(=O)C=Cc3ccc(Cl)c(Cl)c3)CC2)cc1	94	25	22
COc1c(Br)cc(Br)cc1C(C)=O	95	0	3
COc1ccc(-c2cncc(-c3ccc(OC)c(OC)c3)n2)cc1OC.Cl	95	90	6
CCOc1cc(Cl)c(C(C)NC(=O)c2cccc(OC)c2)cc1OCC (centres undefined)	98	92	29
CN(C)CCNC(=O)N1CCCN(c2ncnc3cc(-c4ccc(Cl)cc4)sc23)CC1.O=C(O)C(F)(F)F	98	21	41
CN(C)CCNC(=O)c1ccc(-c2cnc3ccc(NCc4ccc(Cl)c(Cl)c4)nn23)cc1	98	98	60
O=C(Nc1ccc(Cl)cc1)Nc1cccc(-c2cccc(-c3nc4cc(C(F)(F)F)ccc4[nH]3)c2)c1	99	97	87
O=C(Nc1cccc(-c2ccc(-c3nc4ccccc4[nH]3)s2)c1)c1ccncc1	92	29	67
CCNc1cc(C(=O)NC(Cc2ccccc2)C(O)CNC2CCSCC2)cc(N2CCCC2=O)c1 (centres undefined)	99	98	0
COc1cc(CCN(C)Cc2ccc(OC)c(OC)c2)ccc1NC(=O)c1cccc2c(O)c3cccc(F)c3nc12	100	26	14
O=C(Nc1ccc(C(F)(F)F)cc1)c1ccc(NCCCN2CCCCCC2)c([N+](=O)[O-])c1	100	98	42
CC(C)CNCc1cccc(-c2cccc(CNc3ccc4ncccc4c3)c2)c1.O=C(O)C(F)(F)F	92	28	23
Cl.O=C(Nc1cc(Cl)cc(Cl)c1)c1cnn(-c2ccc(F)cc2)c1C1CCNCC1	90	0	13
CCOC(=O)Cc1nc(C(=O)OCC)c(N)[nH]1.Cl	94	24	2
CCC(C)OC(=O)C1=C(C)NC2=C(C(=O)CC(c3ccc(OC)c(OC)c3)C2)C1c1ccc(C)o1 (centres undefined)	93	82	6
